Among the data in PubChem BioAssay (NCI) are growth values, retold here.

Among the test systems are HCT-15 colon; HT29 colon; SNB-75 CNS; SNB-19 CNS; U251 CNS; PC-3 prostate; SK-MEL-5 melanoma; UACC-62 melanoma; LOX IMVI melanoma; SK-MEL-28 melanoma; SK-MEL-2 melanoma; EKVX NSCLC; SN12C renal; UO-31 renal; TK-10 renal; ACHN renal; CAKI-1 renal; CCRF-CEM leukemia; MOLT-4 leukemia; A498 renal.
What all share (assay): NCI-60 one-dose screen, 48 h (100 = growth as untreated, 0 = no growth, -100 = all killed)
Common to all, as to conditions: 10 µM unless noted

Each structure is given as a SMILES string. Compounds without any hit were thinned out: in the full panel of roughly 83,000, 20% have a hit.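 Note: values are percent growth. 100 is the growth of untreated cells, values between 100 and 0 indicate rising inhibition; between -100 and 0 indicates cell death.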 Unmarked numbers belong to inactive results. Active and inactive are the calls of the source. Rule for the calls: active = growth percent below 10; inactive = the rest.

On to `COc1ccc2c3c(ccc2c1)C(=O)/C(=C\O)CC3`, for which the growth in the experiment on HCT-15 colon was 87.3%; in the experiment with HT29 colon it was 103%; in the experiment with SNB-75 CNS, 91.9%; in the experiment with SNB-19 CNS, 103%; in the experiment with U251 CNS, 82.6%; in the experiment with PC-3 prostate it was 88.2%. Besides, the growth with SK-MEL-5 melanoma is 103%; in the experiment with UACC-62 melanoma, 107%; in the experiment on LOX IMVI melanoma it was 87.1%; in the experiment on SK-MEL-28 melanoma, 128%; with SK-MEL-2 melanoma, 99.8%; in the experiment on EKVX NSCLC, 78.5%. Further, the growth was 100% in the experiment on SN12C renal; 96.6% with UO-31 renal; 93.4% in the experiment with TK-10 renal; 102% in the experiment on ACHN renal; 105% with CAKI-1 renal; 72.4% with CCRF-CEM leukemia. The growth with MOLT-4 leukemia is 88.4%.
As to `O=C(c1ccccc1)C(CN1CCCCC1)c1ccccc1` (stereo not given), the growth is -22% (active) with HCT-15 colon; -13.4% (active) in the experiment with HT29 colon; 63.4% in the experiment with SNB-75 CNS; 78.5% in the experiment with SNB-19 CNS; 15.9% in the experiment on U251 CNS; 49.8% in the experiment on PC-3 prostate. The growth in the experiment with SK-MEL-5 melanoma is 58.8%; in the experiment on UACC-62 melanoma it was 25.8%; in the experiment on LOX IMVI melanoma, -94.9% (active); with SK-MEL-28 melanoma, 58.8%; with SK-MEL-2 melanoma, 50.1%; in the experiment on EKVX NSCLC it was 93.8%. Also, the growth in the experiment with SN12C renal was 26%; in the experiment with UO-31 renal it was -36.3% (active); in the experiment with TK-10 renal it was 10.9%; in the experiment with ACHN renal, -12.5% (active); with CAKI-1 renal, 1.39% (active); with CCRF-CEM leukemia, -20.2% (active). Also, the growth in the experiment with MOLT-4 leukemia is 0.0819% (active).
Consider `CCOC1Oc2ccccc2C(=O)/C1=N/c1nccs1` (stereo not given), for which the growth with HCT-15 colon is 80%; with HT29 colon, 105%; in the experiment on SNB-75 CNS, 75.1%; in the experiment on SNB-19 CNS it was 91.7%; with U251 CNS, 82%; in the experiment on PC-3 prostate, 67.8%. For the same compound, the growth in the experiment with SK-MEL-5 melanoma was 101%; in the experiment with UACC-62 melanoma it was 78.7%; in the experiment with LOX IMVI melanoma, 85.2%; in the experiment with SK-MEL-28 melanoma, 99.9%; in the experiment with SK-MEL-2 melanoma, 73.9%; with EKVX NSCLC, 89.3%. The growth in the experiment on SN12C renal was 76.4%; with UO-31 renal, 89.4%; with TK-10 renal, 98.8%; in the experiment on ACHN renal, 84.9%; with CAKI-1 renal, 77.3%; in the experiment with A498 renal, 115%. Moreover, the results for the growth in the experiment with CCRF-CEM leukemia and with MOLT-4 leukemia were 82.4% and 79.8%, respectively.
In the case of `CCOC(CNCc1cc(C)c2[nH]c3ccccc3c2c1C)OCC`, the growth in the experiment on HCT-15 colon is 80.7%; with HT29 colon, 53.1%; with SNB-75 CNS, 73.6%; in the experiment with SNB-19 CNS it was 78.6%; with U251 CNS it was 83.2%; in the experiment with PC-3 prostate, 58.6%. Further, the growth in the experiment on SK-MEL-5 melanoma is 79.8%; with UACC-62 melanoma it was 77.9%; in the experiment with LOX IMVI melanoma it was 77.2%; in the experiment on SK-MEL-28 melanoma, 97.3%; in the experiment on SK-MEL-2 melanoma it was 62.2%; with EKVX NSCLC, 90%. In addition, the growth was 69.7% in the experiment on SN12C renal; 45.1% in the experiment on UO-31 renal; 77.3% in the experiment on TK-10 renal; 88.3% in the experiment on ACHN renal; 71.4% in the experiment with CAKI-1 renal; 39.8% in the experiment with A498 renal. Moreover, the figures for the growth in the experiment with CCRF-CEM leukemia and in the experiment with MOLT-4 leukemia were 77.5% and 62.5%, respectively.
For the compound `NC(=O)NC1(C(=O)O)CCCC1`, the growth in the experiment with HCT-15 colon is 99.9%; in the experiment with HT29 colon it was 108%; with SNB-75 CNS, 100%; in the experiment with SNB-19 CNS, 113%; in the experiment on U251 CNS, 99.9%; in the experiment on PC-3 prostate, 100%. Also, the growth is 111% with SK-MEL-5 melanoma; 115% with UACC-62 melanoma; 103% with LOX IMVI melanoma; 122% with SK-MEL-28 melanoma; 108% in the experiment on SK-MEL-2 melanoma; 115% in the experiment on EKVX NSCLC. For the same compound, the growth was 105% with SN12C renal; 101% with UO-31 renal; 108% in the experiment on TK-10 renal; 105% in the experiment on ACHN renal; 99.9% with CAKI-1 renal; 98.6% with CCRF-CEM leukemia.
As to `O=C(N/N=C/c1cccc(O)c1)c1ccc(C(F)(F)F)nc1Nc1cccc(C(F)(F)F)c1`, the growth was 11.5% in the experiment with HCT-15 colon; 7.96% (active) in the experiment with HT29 colon; -5.22% (active) in the experiment with SNB-75 CNS; 26.2% in the experiment on SNB-19 CNS; 2.76% (active) in the experiment on U251 CNS; -8.91% (active) with PC-3 prostate. In addition, the growth in the experiment on SK-MEL-5 melanoma is 8.39% (active); in the experiment on UACC-62 melanoma, 0.893% (active); with LOX IMVI melanoma it was -18.2% (active); with SK-MEL-28 melanoma, 24.7%; in the experiment with SK-MEL-2 melanoma, 12.9%; in the experiment with EKVX NSCLC, 5.06% (active). In addition, the growth in the experiment on SN12C renal was 7.08% (active); in the experiment with UO-31 renal it was -9.68% (active); in the experiment with TK-10 renal, 15.6%; with ACHN renal, -6.85% (active); in the experiment on CAKI-1 renal, -22% (active); with CCRF-CEM leukemia, -38.3% (active). For the same compound, in the experiment on MOLT-4 leukemia, the growth is -20.5% (active).
`Nc1ccc2c(c1)C(=O)c1cc(Cl)c(Cl)cc1-2`: the growth is 103% in the experiment with HCT-15 colon; 104% with HT29 colon; 68.7% with SNB-75 CNS; 96.6% with SNB-19 CNS; 90.4% in the experiment with U251 CNS; 74.9% with PC-3 prostate. For the same compound, the growth is 98% in the experiment with SK-MEL-5 melanoma; 77.9% with UACC-62 melanoma; 86% with LOX IMVI melanoma; 122% in the experiment on SK-MEL-28 melanoma; 95.8% with SK-MEL-2 melanoma; 74.1% in the experiment on EKVX NSCLC. For the same compound, the growth was 90.8% in the experiment on SN12C renal; 49.9% with UO-31 renal; 113% in the experiment with TK-10 renal; 92.1% in the experiment with ACHN renal; 70.4% with CAKI-1 renal; 76.5% in the experiment with A498 renal. The growth was 82.8% in the experiment on CCRF-CEM leukemia and 77.1% with MOLT-4 leukemia.
`O=c1ccn(C2CC=C(CO)O2)c(=O)[nH]1` (stereo not given): the growth in the experiment on HCT-15 colon was 105%; in the experiment with HT29 colon, 111%; with SNB-75 CNS it was 108%; with SNB-19 CNS it was 108%; in the experiment with U251 CNS, 102%; in the experiment with PC-3 prostate, 85.9%. In addition, the growth in the experiment on SK-MEL-5 melanoma was 90%; in the experiment with UACC-62 melanoma, 91.7%; in the experiment with LOX IMVI melanoma, 94%; in the experiment with SK-MEL-28 melanoma, 106%; in the experiment on SK-MEL-2 melanoma, 105%; in the experiment on EKVX NSCLC, 105%. Also, the growth with SN12C renal is 92.1%; in the experiment on UO-31 renal, 110%; in the experiment on TK-10 renal, 100%; with ACHN renal, 109%; in the experiment with CAKI-1 renal, 63.1%; in the experiment on A498 renal, 101%. Also, the growth in the experiment with CCRF-CEM leukemia was 90.4%; in the experiment with MOLT-4 leukemia it was 101%.
